This is an account of results in PubChem BioAssay (EPA / NIEHS).

Where “and” joins values, the source holds several entries; their conditions need not be identical. Equal values may be shown once. Records with an inconclusive call do not appear. Calls of active or inactive are those of the source. Rule for the calls, unless noted: active = hit-call score of the fitted dose curve at least 0.9, where 1 is the maximum; inactive = score below 0.9.

Assay [1] has as its target Nucleoli Translocation, AR (gene 367) (UniProt P10275). Briefly: UPITT_HCI_U2OS_AR_TIF2_Nucleoli_Antagonist: University of Pittsburgh U2OS Androgen Receptor-Transcriptional Intermediary Factor 2 (AR-TIF2) Antagonism High Content Imaging Assay for Nucleoli Translocation (AID 2283997; active = hit-call score of the fitted dose curve at least 0.9, where 1 is the maximum). In a few lines: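 An antagonist-mode imaging screen: engineered U2OS (AR-RFP, TIF2-GFP) exposed to 20 uM compound, 0.2% DMSO. Activity reflects nucleolar red fluorescence change relative to DHT baseline.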

The target is the same in assay [2]. Briefly: UPITT_HCI_U2OS_AR_TIF2_Nucleoli_Agonist: University of Pittsburgh U2OS Androgen Receptor-Transcriptional Intermediary Factor 2 (AR-TIF2) Agonism High Content Imaging Assay for Nucleoli Translocation (AID 2283998; active = hit-call score of the fitted dose curve at least 0.9, where 1 is the maximum). Summed up:
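U2OS cells expressing RFP-tagged human AR and GFP-tagged TIF2; red fluorescence in nucleoli quantified by high-content imaging. Primary screen at 20 uM final (0.2% DMSO); concentration-response 0.195–50 uM (0.5% DMSO), fitted upward versus DMSO.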

Assay [3] addresses Ratio of Nucleoli Translocation and Cytoplasm, AR (gene 367) (UniProt P10275). Briefly: UPITT_HCI_U2OS_AR_TIF2_Nucleoli_Cytoplasm_Ratio_Antagonist: University of Pittsburgh U2OS Androgen Receptor-Transcriptional Intermediary Factor 2 (AR-TIF2) Antagonism High Content Imaging Assay for Ratio of Nucleoli Translocation and Cytoplasm (AID 2283999; active = hit-call score of the fitted dose curve at least 0.9, where 1 is the maximum;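 note: antagonists lower the DHT-driven ratio of nucleolar to cytoplasmic red signal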). Summed up:
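Compounds were added to U2OS cells carrying red-fluorescent AR and green-fluorescent TIF2, first at 20 uM, with hits confirmed in triplicate and titrated from 0.195 to 50 uM. Nucleolar versus cytoplasmic AR-RFP fluorescence was then quantified by imaging, with analysis relative to DHT.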

A short description of assay [4]: CCTE_Shafer_MEA_acute_spike_number: CCTE's Neural Acute Assay for Total Number of Spikes, Shafer Lab (AID 2284008).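 For AC50: curve fitted for decrease in spike count so AC50 reflects inhibitors.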 Summed up:
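Rat primary cortical neurons on 48-well MEA plates, DIV 13 or 15, at 37 C. 40 min baseline then 40 min with compound (0.03-40 uM); spikes detected at 8x rms noise, expressed as percent change from baseline.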

A short description of assay [5]: CCTE_Shafer_MEA_acute_firing_rate_mean: CCTE's Neural Acute Assay for Mean Firing Rate, Shafer Lab (AID 2284009).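 Note: analyzed for loss of signal so actives lower firing rate relative to DMSO.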 Summed up: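 Spontaneous spiking of primary rat cortical networks, DIV 13/15, 37 C. Compound 0.03-40 uM, n ≥3 wells; 40 min baseline vs 40 min treated. Endpoint fitted in loss-of-signal direction against DMSO.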
Assay [6] in a line: CCTE_Harrill_HTTr_Viability_MCF7: CCTE's 6-hour Cell Viability Assessment for the High-Throughput Transcriptomics (HTTr) Platform, in MCF-7 cells cultured in DMEM + 10% fetal bovine serum, Harrill Lab (AID 2284010). Summed up:
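Read-out is propidium iodide gain of signal by high-content imaging, reflecting membrane integrity loss. Measurements are taken 6 h after dosing, eight concentrations per chemical, with DMSO serving as baseline for bidirectional curve fitting.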

Assay [7] is described as follows: CCTE_Harrill_HTTr_Apoptosis_MCF7: CCTE's 6-hour Apoptosis Assessment for the High-Throughput Transcriptomics (HTTr) Platform, in MCF-7 cells cultured in DMEM + 10% fetal bovine serum, Harrill Lab (AID 2284011). Summed up:
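MCF-7 cells in DMEM + 10% FBS exposed 6 h to chemicals over an eight-point dilution series. Caspase-3/7 activation imaged by high-content CellEvent Green staining; fitted bidirectionally versus DMSO.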

A short description of assay [8]: CCTE_Harrill_HTTr_CellCount_MCF7: CCTE's Cell Proliferation Assessment for the High-Throughput Transcriptomics (HTTr) Platform, Harrill Lab (AID 2284012; active = hit-call score of the fitted dose curve at least 0.9, where 1 is the maximum;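 note: cells exposed to compound for six hours; intended direction is loss of nuclei count meaning fewer cells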). In a few lines: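 Cell count served as viability reporter: loss of Hoechst-stained nuclei, counted by high content imaging, marks decreased growth or survival. Exposure was 6 h in MCF-7 cells across eight concentrations, with DMSO as baseline.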

Assay [9] in a line: CCTE_Shafer_MEA_acute_burst_number: CCTE's Neural Acute Assay for Single-Electrode Bursts, Shafer Lab (AID 2284013). In a few lines: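 Burst totals were derived with adaptive spike detection (8x rms threshold) on filtered signals from rat cortical cultures; change relative to pre-treatment baseline after 40-min compound exposure (0.03-40 uM) was fitted in the negative direction against DMSO.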

Assay [10] is described as follows: CCTE_Shafer_MEA_acute_burst_duration_mean: CCTE's Neural Acute Assay for Mean Burst Duration, Shafer Lab (AID 2284014).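 Note: hits are decreases in mean burst duration relative to DMSO controls.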 In a few lines: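 Acute exposure of mature rat cortical networks (DIV 13 or 15) grown on microelectrode arrays to 0.03-40 uM compound. Mean burst duration compared with the 40-min pre-dose baseline over a 40-min post-dose recording at 37 C.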

Assay [11] is described as follows: CCTE_Simmons_MITO_basal_resp_rate: CCTE's HepG2 Seahorse XF Respirometric Screening Assay at Basal Respiratory State, Simmons Lab (AID 2284001). The conditions noted are these: actives raise or lower the signal. Summed up: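 Readout is oxygen consumption rate after test compound injection, measured by Seahorse XF in HepG2 cells. Seven concentrations from 125 nM up to 100 uM final are tested, and activity in either direction is fitted against DMSO.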

The nature of assay [12]: CCTE_Simmons_MITO_inhib_resp_rate: CCTE's HepG2 Seahorse XF Respirometric Screening Assay at Inhibited Respiratory State [full ETC block], Simmons Lab (AID 2284006). To be noted: actives raise or lower the signal. In a few lines: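 Seahorse respirometry, HepG2, 72 min total, 6-min mix/measure cycles. Cpd 125 nM–100 uM final ×7, n=3 biological. Sequential FCCP, rotenone/antimycin A; inhibited-respiration OCR, bidirectional fit vs DMSO.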

The nature of assay [13]: CCTE_Simmons_MITO_viability: CellTiter-Glo Viability Assessment for CCTE's HepG2 Seahorse XF Respirometric Screening Assay [post-hoc], Simmons Lab (AID 2284007; active = hit-call score of the fitted dose curve at least 0.9, where 1 is the maximum;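 for AC50: cells exposed to chemical for 90 min before the ATP read; actives lower ATP signal relative to DMSO baseline meaning reduced viability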). Summed up:
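Cytotoxicity readout: ATP quantitation via luciferase in HepG2 cells treated 90 min with seven titrated concentrations (125 nM to 100 uM, final). Curves fitted relative to DMSO negative control, three biological replicates per concentration.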
Background: ATP-based viability assays read luminescence as a measure of living cells.

Assay [14] addresses Ratio of Nucleoli Translocation and Cytoplasm, AR (gene 367) (UniProt P10275). Briefly: UPITT_HCI_U2OS_AR_TIF2_Nucleoli_Cytoplasm_Ratio_Agonist: University of Pittsburgh U2OS Androgen Receptor-Transcriptional Intermediary Factor 2 (AR-TIF2) Agonism High Content Imaging Assay for Ratio of Nucleoli Translocation and Cytoplasm (AID 2284000; active = hit-call score of the fitted dose curve at least 0.9, where 1 is the maximum;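 note: hits raise the red nucleolar to cytoplasm ratio above vehicle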). In a few lines:
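Primary screen at 20 uM final (0.2% DMSO), then triplicate confirmation and dose-response from 0.195 to 50 uM final (0.5% DMSO). Cells: U2OS with AR-RFP and TIF2-GFP. Endpoint is the nucleoli/cytoplasm red-fluorescence ratio, gain-of-signal vs DMSO.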

Assay [15] is described as follows: CCTE_Harrill_HTTr_Apoptosis_DMEM_12hr: (Pilot) CCTE's 12-hour Apoptosis Assessment for the High-Throughput Transcriptomics (HTTr) Platform, in MCF-7 cells cultured in DMEM + 10% fetal bovine serum, Harrill Lab (AID 2283982). In a few lines:
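Caspase-3/7 activity was measured by high-content imaging (CellEvent Caspase 3/7 Green) after a 12-hour exposure of MCF-7 cells grown in DMEM with 10% FBS. Eight-point concentration series, fitted bidirectionally against vehicle.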

Assay [16] can be described thus: CCTE_Harrill_HTTr_Apoptosis_DMEM_24hr: (Pilot) CCTE's 24-hour Apoptosis Assessment for the High-Throughput Transcriptomics (HTTr) Platform, in MCF-7 cells cultured in DMEM + 10% fetal bovine serum, Harrill Lab (AID 2283983). Summed up: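 Caspase-3/7 activity read by high-content imaging (CellEvent Green reagent) 24 h after dosing. MCF-7 cells grown in DMEM with 10% FBS received an eight-point concentration series; fits were bidirectional versus DMSO.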

The nature of assay [17]: CCTE_Harrill_HTTr_Apoptosis_PRF_DMEM_6hr: (Pilot) CCTE's 6-hour Apoptosis Assessment for the High-Throughput Transcriptomics (HTTr) Platform, in MCF-7 cells cultured phenol red-free DMEM + 10% charcoal-stripped fetal bovine serum, Harrill Lab (AID 2283984). Summed up: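 Caspase-3/7 activity (CellEvent Green) read by high-content imaging 6 h after dosing, eight concentrations. Cells: MCF-7, phenol red-free DMEM with 10% charcoal-stripped serum. Curves fit both directions against DMSO.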

A short description of assay [18]: CCTE_Harrill_HTTr_Apoptosis_PRF_DMEM_12hr: (Pilot) CCTE's 12-hour Apoptosis Assessment for the High-Throughput Transcriptomics (HTTr) Platform, in MCF-7 cells cultured in phenol red-free DMEM + 10% charcoal-stripped fetal bovine serum, Harrill Lab (AID 2283985). Summed up: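 Caspase-3/7 activity by CellEvent Green high content imaging after 12 h compound exposure (eight concentrations) in MCF-7 grown in phenol red-free DMEM plus 10% charcoal-stripped serum; DMSO as baseline.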

Assay [19] in a line: CCTE_Harrill_HTTr_Apoptosis_PRF_DMEM_24hr: (Pilot) CCTE's 24-hour Apoptosis Assessment for the High-Throughput Transcriptomics (HTTr) Platform, in MCF-7 cells cultured in phenol red-free DMEM + 10% charcoal-stripped fetal bovine serum, Harrill Lab (AID 2283986). In a few lines: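 Eight concentrations tested for 24 h on MCF-7 grown in charcoal-stripped serum, phenol red-free DMEM. High content imaging of CellEvent Caspase 3/7 Green signal gives apoptosis read-out, fitted both ways relative to DMSO.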

The next assay concerns DIO1 (gene 1733). Briefly: CCTE_GLTED_hDIO1: CCTE's human Deiodinase 1 (DIO1) Inhibition Assay, Great Lakes Toxicology and Ecology Division (GLTED) Lab (AID 2283987; active = hit-call score of the fitted dose curve at least 0.9, where 1 is the maximum;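 note: isolated human DIO1 enzyme in a cell-free setup rather than cells; enzyme activity read as free iodide liberated from substrate via Sandell-Kolthoff colorimetry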). In a few lines: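 Cell-free human DIO1 enzyme incubated 3 h with test chemical; iodide freed from substrate then measured by Sandell-Kolthoff absorbance. Run in triplicate; loss of signal relative to DMSO taken as inhibition.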

Sequence of Ratio of Nucleoli Translocation and Cytoplasm, AR (gene 367) (P10275 whole entry, looked up): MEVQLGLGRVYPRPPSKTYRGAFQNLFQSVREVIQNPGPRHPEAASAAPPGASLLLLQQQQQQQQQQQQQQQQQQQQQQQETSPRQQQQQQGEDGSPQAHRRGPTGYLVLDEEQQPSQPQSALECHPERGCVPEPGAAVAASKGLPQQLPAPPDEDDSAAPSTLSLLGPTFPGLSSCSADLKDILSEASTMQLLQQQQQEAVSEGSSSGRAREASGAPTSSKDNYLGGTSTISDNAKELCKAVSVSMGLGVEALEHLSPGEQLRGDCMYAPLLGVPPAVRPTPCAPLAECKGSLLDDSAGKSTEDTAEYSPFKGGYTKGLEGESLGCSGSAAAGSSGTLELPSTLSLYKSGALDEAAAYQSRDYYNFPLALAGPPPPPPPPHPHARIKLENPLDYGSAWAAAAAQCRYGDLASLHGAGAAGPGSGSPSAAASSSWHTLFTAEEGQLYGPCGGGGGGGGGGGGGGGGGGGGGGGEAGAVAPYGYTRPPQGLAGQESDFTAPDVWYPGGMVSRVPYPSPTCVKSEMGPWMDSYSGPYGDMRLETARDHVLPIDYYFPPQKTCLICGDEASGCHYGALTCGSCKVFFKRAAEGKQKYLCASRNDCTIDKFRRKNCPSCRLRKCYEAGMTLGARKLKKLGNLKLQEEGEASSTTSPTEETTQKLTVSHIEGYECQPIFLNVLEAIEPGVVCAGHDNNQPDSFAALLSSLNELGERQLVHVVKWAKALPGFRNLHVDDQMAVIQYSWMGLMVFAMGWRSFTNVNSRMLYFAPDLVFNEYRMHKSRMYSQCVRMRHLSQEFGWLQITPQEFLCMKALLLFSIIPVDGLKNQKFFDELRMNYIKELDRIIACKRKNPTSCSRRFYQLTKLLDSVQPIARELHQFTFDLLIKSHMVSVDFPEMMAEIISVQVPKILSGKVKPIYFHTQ
Sequence of Nucleoli Translocation, AR (gene 367) (P10275 whole entry, looked up): as above

As to `CNC(=O)ON=C(SC)C(=O)N(C)C`, the result in [1], in [2], in [3], in [4], in assay [5] and in [6] was inactive. For the same compound, the result in assay [7], in assay [8], in assay [9] and in assay [10] was inactive.

`CCC(CC)Nc1c([N+](=O)[O-])cc(C)c(C)c1[N+](=O)[O-]`: in assay [11], the AC50 is 24.8 µM (active). The call in assay [12], in assay [13], in assay [6] and in [7] was inactive.

As to `COP(=O)(OC)SCn1c(=O)oc2cc(Cl)cnc21`, the call in assay [1], in assay [2], in assay [3], in assay [14], in assay [6] and in [7] was inactive. For the same compound, in assay [8], the compound was classed as inactive.

Consider `CCCOc1nn(C(=O)NS(=O)(=O)c2ccccc2C(=O)OC)c(=O)n1C`, for which the outcome in assay [1], in assay [2], in assay [3], in assay [14], in [6] and in assay [7] was inactive. Also, the outcome in assay [8] was inactive.

Take `O=c1ccc(=O)[nH][nH]1`: the outcome in [1], in assay [2], in [14], in [6], in assay [7] and in assay [8] was inactive.

Consider `CC(C1CC1)C(O)(Cn1cncn1)c1ccc(Cl)cc1` (stereo unspecified), for which the result in assay [15], in [16], in assay [17], in [18], in [19] and in [12] was inactive. Moreover, the compound was classed as inactive in assay [13], in assay [6], in [7] and in assay [8]. For the same compound, in assay [11], the concentration at half-maximal activity (AC50) was 35.3 µM (active).

Consider `CCOP(=S)(Oc1cnc(C(C)(C)C)nc1)OC(C)C` (stereo unspecified), for which the concentration at half-maximal activity (AC50) in assay [11] is 59.3 µM (active); in assay [4], 15.6 µM (active); in [5], 15.5 µM (active). Besides, the compound was classed as inactive in assay [12], in assay [13], in [6], in [7], in [9] and in [10].

With `CC[C@H](C)[C@H]1O[C@]2(C=C[C@@H]1C)C[C@@H]1C[C@@H](C/C=C(\C)[C@@H](O[C@H]3C[C@H](OC)[C@@H](O[C@H]4C[C@H](OC)[C@@H](NC)[C@H](C)O4)[C@H](C)O3)[C@@H](C)/C=C/C=C3\CO[C@@H]4[C@H](O)C(C)=C[C@@H](C(=O)O1)[C@]34O)O2`, the AC50 with DIO1 (gene 1733) is 26 µM (active); in [11], 25.7 µM (active); in assay [12] it was 84.7 µM (active); in assay [13], 86.9 µM (active); in assay [4], 4.95 nM (active) and 26.8 nM (active); in assay [5], 4.94 nM (active) and 26.8 nM (active). The AC50 was 50 µM (active) in [6]; 50 µM (active) in assay [8]; 7.43 nM (active) and 28.2 nM (active) in [9]; 38.2 µM (active) and 1.5 µM (active) in assay [10]. Further, in assay [7], the result was inactive.

Usually AC50 stands for the midpoint of the concentration-response curve, whichever way the signal moves.
